Compound activity as filed in PubChem.
TDP-43 yeast inh – qHTS of TDP-43 Inhibitors | TDP-43 expressing yeast growth rescue, BacTiter-Glo, 24 h | Potency, µM (series often up to 46.1 µM), actives largely listed as activators | actives 1.8% (n = 410,000); also: nearly all actives have a fitted effect of over 50% in size
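Growth rescue of TDP-43-toxic yeast measured as ATP luminescence (BacTiter-Glo). Cells grown to mid-log in raffinose, induced in galactose at OD600=0.02, exposed to compound 24 hr at 30 deg C.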
Abeta yeast res – qHTS for compounds that reverse cellular toxicity of Amyloid beta (A-beta) peptide in yeast: Primary Screen. actives 0.063% (n = 410,000). Potency, µM (doses to about 46.1 µM), most hits filed as activators. yeast expressing A-beta42, growth rescue, OD600, 48 h; response scale: 0% DMSO, 100% iron-clioquinol control; also: nearly all actives have a fitted effect of over 55% in size
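Yeast growth medium received pinned compounds, then yeast cells expressing toxic A-beta were added; plates incubated at 30 C for 48 hr. Growth read as absorbance at 600 nm, normalized to DMSO and equimolar FeCl3 plus clioquinol controls.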
PTAP TSG101 blk – qHTS Assay for Iinhibitors of HIV-1 Budding by Blocking the Interaction of PTAP/TSG101 | Potency, µM (titrated, usually from 115 µM), usual class: inhibitors | AID 493005, 2010 | Fluorescence polarization, FITC-PTAP peptide / Tsg101 binding | 340,000 tested, under 10 active | Tumor susceptibility gene 101 protein (Homo sapiens), Q99816; active = well fitted inhibition curve with a large enough effect in the main read-out, with a control signal flat, not every such curve was filed as active; inconclusive = small, poorly fitted or top-dose-only effect, or effect the other way, or a change in a side signal; inactive = no such curve, though single readings can be large or run the other way
Target sequence (Q99816 whole entry, looked up): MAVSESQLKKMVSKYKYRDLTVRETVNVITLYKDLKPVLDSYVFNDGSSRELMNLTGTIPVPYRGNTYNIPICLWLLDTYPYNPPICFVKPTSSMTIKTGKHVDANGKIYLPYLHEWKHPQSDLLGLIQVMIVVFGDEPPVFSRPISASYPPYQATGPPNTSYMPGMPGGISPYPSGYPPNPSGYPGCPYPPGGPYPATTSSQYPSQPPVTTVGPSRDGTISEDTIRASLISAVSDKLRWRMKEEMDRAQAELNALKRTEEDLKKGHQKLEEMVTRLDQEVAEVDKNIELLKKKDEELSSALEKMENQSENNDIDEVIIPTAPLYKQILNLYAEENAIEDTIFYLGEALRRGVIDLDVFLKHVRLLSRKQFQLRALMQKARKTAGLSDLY
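Fluorescence polarization binding of Tsg101 binding domain (10 uM final) to FITC-labeled PTAP peptide (50 nM final) in HEPES pH 7.5 buffer with NaCl, Tween 20, EDTA, TCEP. Compounds added before peptide; binding 20 min at RT.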
FUS yeast rescue – qHTS for Suppressors of FUS Proteinopathy: Primary screen using FUS-linked yeast assay. S. cerevisiae FUS-expressing, growth rescue, OD600, 24 h. Potency, µM (doses to about 76.6 µM), most hits filed as activators. actives 0.24% (n = 390,000); also: nearly all actives have a fitted effect of over 55% in size
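Compound concentration series was pinned onto galactose-induced FUS-expressing yeast seeded at OD 0.005. Plates sat 24hr at 30C; absorbance at 600 nm gave growth. DMSO served as background control.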
aSyn yeast inh – qHTS of alpha-syn Inhibitors; Yeast expressing alpha-synuclein, growth rescue, BacTiter-Glo, 24 h; Potency, µM (series often up to 46.1 µM), hits mostly activators; actives 0.14% (n = 370,000); AID 652106, 2013; also: nearly all actives have a fitted effect of over 65% in size
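Readout is rescue of growth in alpha-synuclein-expressing yeast, so inhibitors of toxicity appear as activators. Growth after 24 hr at 30 deg C in galactose medium is quantified by luminescence.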
Hits are given with their value. Hits are enriched below; roughly 2.1% of the tested compounds scored in any of these assays. Unless noted, calls follow the shape of the dose curve; as a rule, active = well fitted curve in the direction sought with a large enough effect; inconclusive = small, poorly fitted or top-dose-only effect, or another doubt; inactive = no such curve, though single readings can be large; an effect the other way counts as inactive or inconclusive.

Screening CCn1c(SCC(=O)Nc2nc(-c3ccccc3)cs2)nnc1-c1ccccc1O returned TDP-43 yeast inh 20µM, Abeta yeast res inactive, PTAP TSG101 blk inactive, FUS yeast rescue inactive and aSyn yeast inh inactive.
`CN(Cc1ccc2c(c1)CCCN2C)C(=O)[C@H]1O[C@@H](n2cnc3c(N)ncnc32)[C@H](O)[C@@H]1O` gave TDP-43 yeast inh inactive, Abeta yeast res inactive, FUS yeast rescue inactive and aSyn yeast inh inactive.
COc1ccc(-c2ccccc2)cc1NC(=O)C1(C)CCN1C(=O)C(C)C (centres undefined) was read as TDP-43 yeast inh 35µM, Abeta yeast res inactive, FUS yeast rescue inconclusive and aSyn yeast inh inactive.
`O=C(NCc1nc2ccccc2[nH]1)C1=C[C@H](c2ccccc2)C[C@H](OCc2ccc(CO)cc2)O1` gave TDP-43 yeast inh inactive, Abeta yeast res inactive, PTAP TSG101 blk inactive, FUS yeast rescue inactive and aSyn yeast inh inactive.
`CCOC(=O)c1ccc(NC(=S)N(CCN(C)C)C(C)c2ccncc2)cc1` (centres undefined) gave TDP-43 yeast inh inactive, Abeta yeast res inactive, PTAP TSG101 blk inactive, FUS yeast rescue inactive and aSyn yeast inh 28µM.
`CC1(C(=O)NCC2CCCCC2)CCN1CCc1ccccc1` (centres undefined) gave TDP-43 yeast inh inactive, Abeta yeast res inactive, FUS yeast rescue inactive and aSyn yeast inh inactive.
`CC(NC(=O)c1ccco1)C(=O)OCC(=O)N1CCCCCC1` (centres undefined) gave TDP-43 yeast inh inactive, Abeta yeast res inactive, PTAP TSG101 blk inactive, FUS yeast rescue inactive and aSyn yeast inh inactive.
Screening CCCCSc1nc(NCc2ccco2)c2c3c(sc2n1)COC(C)(C)C3 returned TDP-43 yeast inh inconclusive, Abeta yeast res inactive, PTAP TSG101 blk inactive, FUS yeast rescue inactive and aSyn yeast inh inactive.
Screening Cc1onc(-c2ccccc2Cl)c1C(=O)Nc1ccc(Br)cc1 returned TDP-43 yeast inh 11µM, Abeta yeast res inactive, PTAP TSG101 blk inactive, FUS yeast rescue inactive and aSyn yeast inh inactive.
For c1ccc(OCc2nn3c(-c4ccccn4)nnc3s2)cc1 the results were TDP-43 yeast inh 14µM, Abeta yeast res inactive, PTAP TSG101 blk inactive, FUS yeast rescue inactive and aSyn yeast inh inactive.
`Cc1ccc(S(=O)(=O)N2CCN(c3nc(-c4cccs4)nc4c3ncn4COC(=O)C(C)(C)C)CC2)cc1` gave aSyn yeast inh inactive.
`Fc1ccc(CNc2ncnc3nc[nH]c23)cc1` gave aSyn yeast inh inactive.
`O=C(O)c1ccccc1N1C(=O)c2cccc3cccc(c23)C1=O` gave TDP-43 yeast inh inactive, Abeta yeast res inactive, PTAP TSG101 blk inactive, FUS yeast rescue inactive and aSyn yeast inh inactive.
`COc1cc(C(=O)NCCc2sc(-c3cccc(F)c3)nc2C)cc(OC)c1OC` gave TDP-43 yeast inh inactive, Abeta yeast res inactive and FUS yeast rescue inactive.
For Clc1ccccc1-c1cc2nc(NCc3ccco3)ccn2n1 the results were TDP-43 yeast inh inconclusive, Abeta yeast res inactive, FUS yeast rescue inactive and aSyn yeast inh inactive.
For Cc1cc(C)c2c(n1)nn1c(C)c(CCC(=O)Nc3cccc(C)c3C)c(C)nc21 the results were TDP-43 yeast inh inactive, Abeta yeast res inactive and FUS yeast rescue inactive.
`N#C/C(=C\c1ccco1)Sc1nc2ccccc2s1` gave TDP-43 yeast inh 16µM, Abeta yeast res inactive, PTAP TSG101 blk inactive, FUS yeast rescue inactive and aSyn yeast inh inactive.
Cc1ccc(-n2ccnc(NCc3cccs3)c2=O)cc1C was read as TDP-43 yeast inh 16µM, Abeta yeast res inactive and FUS yeast rescue inactive.
Cc1ccccc1C(=O)Nc1nnc(S(=O)(=O)N2CCCc3ccccc32)s1 was read as TDP-43 yeast inh inactive, Abeta yeast res inactive and FUS yeast rescue inactive.
Screening COc1ccc(-c2ccnc3nc(N4CCN(c5ccccc5)CC4)nn23)cc1 returned TDP-43 yeast inh 14µM, Abeta yeast res inactive, PTAP TSG101 blk inactive, FUS yeast rescue inactive and aSyn yeast inh inactive.
`Cc1cc(Nc2ccc(Cl)cc2)n(-c2cccc(Cl)c2)n1` gave TDP-43 yeast inh 22µM, Abeta yeast res inactive, PTAP TSG101 blk inactive, FUS yeast rescue inactive and aSyn yeast inh inactive.
